The record followed here is PubChem BioAssay AID493012 (Sanford-Burnham Center for Chemical Genomics, 2011).

One may read the inhibition as the relative decrease from the control value, in per cent.

Each structure is given as a SMILES string. Among all 330,000 compounds or so, about 930 (0.28%) were called active.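 How the source made its calls: active means inhibition of at least 40% at 20 µM, with no more than 30% in the related APOBEC3A deaminase screen; inactive means the rest.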 This excerpt belongs to a sample that is enriched for actives.

Chain of DNA dC->dU-editing enzyme APOBEC-3G (Homo sapiens) (Q9HC16 whole entry, looked up): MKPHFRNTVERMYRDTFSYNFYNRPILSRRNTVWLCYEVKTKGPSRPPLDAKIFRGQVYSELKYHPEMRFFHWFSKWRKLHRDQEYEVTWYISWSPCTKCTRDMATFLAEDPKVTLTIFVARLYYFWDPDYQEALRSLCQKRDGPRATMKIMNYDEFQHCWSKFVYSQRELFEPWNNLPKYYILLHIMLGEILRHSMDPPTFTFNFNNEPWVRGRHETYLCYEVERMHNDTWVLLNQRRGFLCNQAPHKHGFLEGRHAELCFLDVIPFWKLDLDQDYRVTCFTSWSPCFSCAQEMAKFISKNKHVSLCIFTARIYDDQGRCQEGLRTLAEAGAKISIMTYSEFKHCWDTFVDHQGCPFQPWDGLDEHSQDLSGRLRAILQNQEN

The assay addresses DNA dC->dU-editing enzyme APOBEC-3G (Homo sapiens) (UniProt Q9HC16). As to the kind of experiment: inhibition of human A3G ssDNA deamination – biochemical, fluorescence, single-stranded DNA substrate, uHTS, primary screen (AID 493012).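 Further: plate controls were DMSO wells with A3G for no effect and wells lacking A3G enzyme for full effect.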 The settings on record: recombinant A3G, ssDNA deamination FAM/TAMRA fluorescence; at 20 µM; hits give high values.
Take `Cc1ccc(-n2c(-c3ccc(Cl)cc3)n[nH]c2=S)cc1`: the inhibition is 11.5% (inactive).

As for `COc1cccc(C(=O)CC(=O)C(=O)Nc2ccc([N+](=O)[O-])cc2C)c1`, the inhibition is 51.3% (active).

For `O=C(Cc1ccccc1)NNC1CC(=O)N(c2ccc(Br)cc2)C1=O` (stereo unspecified), the inhibition was 4.82% (inactive).

As for `CCN(CC)C(=O)CSC(Nc1cccc(F)c1)=C(C#N)C#N`, the inhibition was -2.9% (inactive).

Turning to `O=C(CSc1ncccn1)NCCc1ccccc1`, the inhibition was -0.062% (inactive).

On to `CC(C)(C)NC(=O)Cn1cnc([N+](=O)[O-])n1`, for which the inhibition was -1.06% (inactive).

In the case of `C=C(C)C(=O)Nc1cccc(C2=NOC3(C2)C[C@H](C(N)=O)N(C(=O)C(c2ccccc2)c2ccccc2)C3)c1` (stereo partly specified), the inhibition was 53.1% (active).

Regarding `Cc1noc(C)c1CSc1nc2cc(S(=O)(=O)N3CCOCC3)ccc2o1`, the inhibition is 45.8% (active).

As for `Fc1ccc(Nc2nnns2)cc1`, the inhibition was 48.9% (active).

Consider `Fc1ccc(/C=N/n2c(COc3ccccc3)n[nH]c2=S)cc1`, for which the inhibition was 13.5% (inactive).

Turning to `CCCc1nc2c(c(=O)c3ccccc3n2C)c(=O)n1C1CCCCCC1`, the inhibition is 2.29% (inactive).

Turning to `CC(C)(C)C(=O)c1cnc(Nc2ccccc2)s1`, the inhibition was 17.8% (inactive).

On to `CCOC(=O)NC(=O)C(=CNc1cccc(OC)c1)C(=O)NC(=O)OCC`, for which the inhibition is -5.67% (inactive).

On to `CSCCC(NS(=O)(=O)c1ccc(C)cc1)C(=O)NCCc1c[nH]c2ccccc12` (stereo unspecified), for which the inhibition was -1.39% (inactive).

On to `COc1ccc(/C=N/NC(=O)C(C)N(c2ccc(OC)cc2)S(C)(=O)=O)cc1` (stereo unspecified), for which the inhibition was -4.56% (inactive).

Consider `O=c1[nH]c(=S)[nH]c2[nH]c(=S)[nH]c12`, for which the inhibition is 93.2% (inactive).

Regarding `COCCN1C(=O)C(=O)/C(=C(/O)c2ccc(S(=O)(=O)N3CCOCC3)cc2)C1c1ccc(O)c(OC)c1` (stereo unspecified), the inhibition was -1.29% (inactive).

In the case of `COc1ccc(-n2nc(C(=O)NCC(=O)Nc3cccc(C)n3)c3ccccc3c2=O)cc1`, the inhibition is -3.64% (inactive).

Turning to `CCOC(=O)c1cnc(Nc2nc3ccccc3o2)nc1CSC(=S)N1CCCCC1`, the inhibition was -3.98% (inactive).

On to `CC1CCc2sc3nc(N4CCN(CCO)CC4)n4ncnc4c3c2C1` (stereo unspecified), for which the inhibition is -8.25% (inactive).

Regarding `O=C(Cn1cnc2cc([N+](=O)[O-])ccc2c1=O)NC(=O)NCc1ccccc1`, the inhibition was -6% (inactive).

Take `COc1c(C(C)C)oc2cc3oc(=O)ccc3cc12`: the inhibition is -10.3% (inactive).

`CC(C)(C)n1nnnc1C(c1ccc2ncccc2c1)N1CCSCC1` (stereo unspecified): the inhibition was 1.72% (inactive).

For `Cc1[nH]c2ccccc2c1C(=O)CN1CC(C)CC(C)C1` (stereo unspecified), the inhibition was -4.14% (inactive).

In the case of `C/C=C(/C)C(=O)Nc1cccc(C2=NOC3(C2)C[C@@H](C(N)=O)N(C(=O)C2(C)CC2)C3)c1` (stereo partly specified), the inhibition was -16% (inactive).

For the compound `Cc1ccc(-n2c(N)c(C(=O)N3CCOCC3)sc2=S)c(C)c1`, the inhibition is 10.5% (inactive).

On to `O=C(CCn1c(=O)oc2ccccc21)Nc1ccon1`, for which the inhibition was -6.36% (inactive).

As to `COc1ccc(OCc2nnc3n2N=C(c2ccccc2)C(CC(=O)O)S3)cc1` (stereo unspecified), the inhibition is 65.2% (active).

With `COC(=O)c1cccc(N(C(=O)c2ccco2)C(C(=O)NC2CCCC2)c2ccco2)c1` (stereo unspecified), the inhibition is 0.606% (inactive).

As to `S=c1[nH]nc(Nc2ccccc2)s1`, the inhibition was 42.7% (active).

With `S=c1[nH]ccn1-c1ccc(Cl)cc1`, the inhibition is 69.9% (active).

`C/C=C\C=C\C(=O)N1CC2(CC(c3cccc(NC(=O)/C(C)=C\C)c3)=NO2)C[C@H]1C(N)=O` (stereo partly specified): the inhibition is -3.46% (inactive).

On to `COc1ccc(C2CC(c3ccccc3)=NN2C(=O)COC(=O)COc2ccccc2)cc1` (stereo unspecified), for which the inhibition was -5.97% (inactive).

Turning to `Cc1ccc(NC(=O)C2CCN(S(=O)(=O)c3ccc4c(c3)NC(=O)CO4)CC2)cc1C`, the inhibition was -9.26% (inactive).

As for `COc1ccc(CCNC(=O)CS(=O)(=O)Cc2nc(-c3ccc(C)cc3)oc2C)cc1OC`, the inhibition was -6.41% (inactive).

For the compound `CC(C(=O)O)n1cnc2sc3c(c2c1=O)CCCC3` (stereo unspecified), the inhibition is -3.08% (inactive).

As to `COc1cccc(NC(=O)CSc2nnc(C3CCCCC3)n2N)c1`, the inhibition was -9.04% (inactive).

In the case of `S=c1[nH]nc(-c2cc(-c3ccsc3)n[nH]2)n1-c1ccccc1`, the inhibition was 20.5% (inactive).

On to `COc1ccc(O)c(C(=O)c2cnc3c(c2)c(-c2ccc(F)cc2)c(C#N)c(=O)n3C)c1`, for which the inhibition was -3.05% (inactive).

On to `Cc1ccsc1/C=N/n1c(=S)[nH]nc(C)c1=O`, for which the inhibition was -0.898% (inactive).

For the compound `CCOC(=O)c1ccc(Nc2cc3ccccc3c(=O)[nH]2)cc1`, the inhibition was -6.08% (inactive).

`CCOc1ccc(Br)cc1S(=O)(=O)Nc1cccc(S(=O)(=O)N(CC)CC)c1`: the inhibition was -8.57% (inactive).

As for `CC(C)NC(=O)c1ccc(Sc2ccccc2)c([N+](=O)[O-])c1`, the inhibition was -2.3% (inactive).

On to `COc1ccc(N2C(=O)CC(Sc3n[nH]c(-c4ccc(C)cc4)n3)C2=O)cc1` (stereo unspecified), for which the inhibition is 41.5% (active).

As to `CCOc1ccc(NC(=O)c2ccc(NC(=O)COC(=O)c3ccc(NC(=O)CC#N)cc3)cc2)cc1`, the inhibition is 66.2% (active).

`CCCc1nc2scc(-c3ccc(C)cc3)c2c(=O)n1N`: the inhibition was -7.79% (inactive).

In the case of `Nc1nonc1-n1nnc(C(=O)N/N=C/c2ccc(Cl)cc2)c1-c1ccc2c(c1)OCO2`, the inhibition was 1.23% (inactive).

As for `Cc1ccnc(-n2sc3ccccc3c2=O)n1`, the inhibition is 87% (active).

For `CC(=O)Nc1ccc(S(=O)(=O)Nc2ccc(N3CCCCC3)cc2)cc1`, the inhibition was -1.93% (inactive).

In the case of `Cc1ccc(NC(=O)c2sc3nc(N)c(C#N)cc3c2N)cc1`, the inhibition is 53.5% (active).

Turning to `O=C(Nc1ccc(-c2ccc3nncn3n2)cc1)C1CCCCC1`, the inhibition was -1.63% (inactive).

With `O=C(CN1CCCCC1)Nc1ccccc1C(=O)NC1CC1`, the inhibition was -5.07% (inactive).

On to `COCCN1C(=O)C(=O)/C(=C(/O)c2ccc(S(=O)(=O)N3CCOCC3)cc2)C1c1ccc(OC)c(OC)c1` (stereo unspecified), for which the inhibition is -5.33% (inactive).

As to `Cc1ccc(C)c(S(=O)(=O)Nc2cc(C)on2)c1`, the inhibition is -6.75% (inactive).

On to `CCc1ccc2nc3sc(C(=O)Nc4nnc(CC)s4)c(N)c3cc2c1`, for which the inhibition is -0.825% (inactive).

Consider `CC(C)C1Nc2c(C(=O)O)cccc2C(Nc2ccccc2C(=O)O)C1(C)C` (stereo unspecified), for which the inhibition is 3.35% (inactive).

As to `O=[N+]([O-])c1ccccc1/C=N/n1c(COc2ccccc2)n[nH]c1=S`, the inhibition is 34.8% (inactive).

Regarding `COc1ccc(C(=O)CC(=O)C(=O)Nc2cc([N+](=O)[O-])ccc2OC)cc1`, the inhibition is -6.63% (inactive).

Take `CC(=O)N1CC[n+]2c(-c3ccc([N+](=O)[O-])cc3)csc21`: the inhibition is 54.4% (active).

Take `O=c1[nH]n2c(-c3ccccc3)nc(O)c2c2ccccc12`: the inhibition was -3.66% (inactive).

On to `C/C(=C(\C#N)C(=O)NCCCN1CCOCC1)N(C)C`, for which the inhibition is -7.59% (inactive).

In the case of `COc1ccc(OC)c(-n2c(-c3ccn[nH]3)n[nH]c2=S)c1`, the inhibition was 6.84% (inactive).

Take `Cc1ccc(S(=O)(=O)N2CCC(Oc3ccc(-n4cnnn4)cc3)CC2)cc1`: the inhibition is -1.49% (inactive).

Turning to `COc1ccc(C2=NO[C@@H]3C(=O)N(Cc4ccccc4)C(=O)[C@H]23)cc1OC`, the inhibition is -9.52% (inactive).

With `CCCCCC(O)c1cccc(OCc2ccc3ccccc3n2)c1` (stereo unspecified), the inhibition is -6.99% (inactive).

Regarding `CC1=C/C(=N\OS(=O)(=O)c2ccccc2)C=CC1=O`, the inhibition is 71.9% (active).

Turning to `O=C(Cn1cnc([N+](=O)[O-])n1)NCCc1ccccc1`, the inhibition was 61.5% (active).

Take `CCOC(=O)C(Sc1ncc(C#N)c(N)n1)C(C)C` (stereo unspecified): the inhibition was 1.62% (inactive).

For `Cn1c(=O)c2c(SCC(=O)NCC3CCCO3)nc(CC(C)(C)C)nc2n(C)c1=O` (stereo unspecified), the inhibition was -3.25% (inactive).

`O=C(NC(=S)Nc1ccc2oc(=O)ccc2c1)c1ccc(-c2cccc(Cl)c2Cl)o1`: the inhibition was -0.008% (inactive).

In the case of `COc1ccc(-c2nc(SCC(=O)N3CCCC3)n[nH]2)cc1`, the inhibition was -17.7% (inactive).

Take `COc1ccc(N2C(=O)CC(SC(C)C)C2=O)cc1` (stereo unspecified): the inhibition was -8.49% (inactive).

With `S=c1[nH]nc(-c2ccco2)n1/N=C/c1ccccc1`, the inhibition was 44.3% (active).

For the compound `COc1ccccc1-n1cn[nH]c1=S`, the inhibition is -7.32% (inactive).

Consider `Cc1ccc(N2C(=O)CC(Sc3ncn[nH]3)C2=O)cc1` (stereo unspecified), for which the inhibition was 28% (inactive).

For `COc1ccc(Cn2c(=O)sc3ccccc32)cc1OC`, the inhibition is -9.67% (inactive).

Regarding `CC(C)(C)c1nnc(NC(=O)C2c3ccccc3Oc3ccccc32)s1`, the inhibition is 53.3% (active).

Take `S=c1[nH]nc(-c2ccco2)n1/N=C/c1ccc(Br)s1`: the inhibition was 17% (inactive).

Regarding `CC(C)c1ccc(NC(=O)COC(=O)c2ccc(CN3CCCC3=O)cc2)cc1`, the inhibition was -5.19% (inactive).

On to `Cn1c2ccccc2c(=O)c2c(=O)n(Cc3ccco3)c(COc3ccccc3)nc21`, for which the inhibition was 52.8% (active).

`Cc1ccc(Sc2ccncc2S(N)(=O)=O)cc1`: the inhibition is -12.3% (inactive).

As for `COc1cc(/C=C/C(=O)OCC(=O)N2CCOCC2)ccc1OCC#N`, the inhibition was -3.2% (inactive).

With `CC(=O)c1c(C)[nH]c(=S)c(C#N)c1-c1ccc(F)cc1`, the inhibition was 5.87% (inactive).

In the case of `S=c1[nH]nc(-c2cccs2)n1/N=C/c1cn(-c2ccccc2)nc1-c1ccc(Cl)cc1`, the inhibition is -2.77% (inactive).

Regarding `COc1cccc(OCc2nnc3n2N=C(c2ccccc2)C(CC(=O)O)S3)c1` (stereo unspecified), the inhibition was -9.67% (inactive).

Take `O=C1CC(Sc2ncn[nH]2)C(=O)N1c1ccccc1` (stereo unspecified): the inhibition is 41.6% (active).

For the compound `CCOc1ccc(CCNC(=O)COC(=O)c2c(OC)cccc2OC)cc1OCC`, the inhibition was -6.63% (inactive).

As to `CCC(=O)Nc1ccccc1C(=O)N1CCN(Cc2ccccc2)CC1`, the inhibition is -6.48% (inactive).

On to `S=c1[nH]nc(-c2ccc(Cl)cc2)n1CC1CCCO1` (stereo unspecified), for which the inhibition was 43.8% (active).

Consider `COc1cc(/C=N/n2c(C)n[nH]c2=S)ccc1OCc1ccccc1`, for which the inhibition was 9.64% (inactive).

Turning to `CCOc1cc(C(=S)N2CCOCC2)ccc1O`, the inhibition was 51.9% (active).

For `CCCCCCCCn1c2c(c(=N)c3c1CCC3)CCCC2`, the inhibition was -6.25% (inactive).

With `Cc1ccc(S(=O)(=O)N2CCN(S(=O)(=O)N3CCOCC3)CC2)cc1`, the inhibition was -5.83% (inactive).

As for `O=C(CSc1nccc(=O)[nH]1)Nc1ccc(N2CCOCC2)c(Cl)c1`, the inhibition was 1.54% (inactive).

For `COc1ccc(CNC(=O)C(=O)N2CCC3(CC2)OCCN3S(=O)(=O)c2ccc(C)cc2)cc1`, the inhibition is -5.73% (inactive).

Turning to `CCN(CC)S(=O)(=O)c1cccc(-c2n[nH]c(=S)n2/N=C/c2ccc(C(=O)OC)cc2)c1`, the inhibition is -5.7% (inactive).
